Article PMC5700166
Changes are numbered by the printed parent chain.

Legend:
Test in all cases: protein-binding microarray (PBM); PBM: ~300 nM protein, 6 mM HEPES pH 7.8, 80 mM KCl, 0.5 mM EDTA, 0.5 mM EGTA, 6% glycerol, 35 ng/ul poly-dIdC, 1% milk, 1 h, room temperature; Ap Aiptasia and Nv Nematostella (sea anemones) / Co Capsaspora / Aq Amphimedon (sponge) / Dm Drosophila / Hu human; RHD is the Rel homology domain; high values mean tight binding
Details in all cases: dsDNA, one strand shown
[1] = molecular target: T1, GST-Ap-NF-kB RHD (Exaiptasia pallida (Aiptasia), UniProt A0A913YAJ5 2-422)
T1 sequence: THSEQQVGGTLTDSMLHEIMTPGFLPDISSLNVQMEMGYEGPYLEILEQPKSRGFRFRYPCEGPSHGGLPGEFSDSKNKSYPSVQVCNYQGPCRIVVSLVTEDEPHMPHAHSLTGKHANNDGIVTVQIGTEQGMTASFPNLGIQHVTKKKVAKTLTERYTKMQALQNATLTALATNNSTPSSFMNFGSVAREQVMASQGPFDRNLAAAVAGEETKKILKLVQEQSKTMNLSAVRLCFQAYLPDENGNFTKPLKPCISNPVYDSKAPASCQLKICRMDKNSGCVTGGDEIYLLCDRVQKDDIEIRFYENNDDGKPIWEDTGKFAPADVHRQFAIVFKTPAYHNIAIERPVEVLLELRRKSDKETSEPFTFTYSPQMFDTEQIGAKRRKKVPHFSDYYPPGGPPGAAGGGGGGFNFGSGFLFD

[2] = molecular target: T2, GST-Nv-NF-kB (Cys allele) (Nematostella vectensis, UniProt E5G601 2-411)
T2 sequence: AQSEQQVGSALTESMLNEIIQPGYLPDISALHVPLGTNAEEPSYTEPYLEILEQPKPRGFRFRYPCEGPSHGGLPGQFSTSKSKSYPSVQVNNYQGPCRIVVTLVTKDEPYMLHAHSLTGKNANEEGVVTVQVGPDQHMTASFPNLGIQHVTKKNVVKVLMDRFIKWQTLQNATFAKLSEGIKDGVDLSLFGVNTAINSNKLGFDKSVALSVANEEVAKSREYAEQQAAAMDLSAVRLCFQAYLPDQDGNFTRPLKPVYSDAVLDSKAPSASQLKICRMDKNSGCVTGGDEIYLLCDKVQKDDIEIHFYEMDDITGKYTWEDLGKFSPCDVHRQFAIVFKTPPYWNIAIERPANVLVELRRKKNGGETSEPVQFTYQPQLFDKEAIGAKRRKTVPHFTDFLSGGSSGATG

[3] = molecular target: T3, GST-Nv-NF-kB (Ser allele) (Nematostella vectensis, UniProt A7UNT2 2-411)
T3 sequence: T2 sequence with Q21R, C66S, S207N, E215Q, V217A, E225K, A268E, D399E

[4] = molecular target: T4, GST-Co-NF-kB (Capsaspora owczarzaki, UniProt F1ARL5 200-546)
T4 sequence: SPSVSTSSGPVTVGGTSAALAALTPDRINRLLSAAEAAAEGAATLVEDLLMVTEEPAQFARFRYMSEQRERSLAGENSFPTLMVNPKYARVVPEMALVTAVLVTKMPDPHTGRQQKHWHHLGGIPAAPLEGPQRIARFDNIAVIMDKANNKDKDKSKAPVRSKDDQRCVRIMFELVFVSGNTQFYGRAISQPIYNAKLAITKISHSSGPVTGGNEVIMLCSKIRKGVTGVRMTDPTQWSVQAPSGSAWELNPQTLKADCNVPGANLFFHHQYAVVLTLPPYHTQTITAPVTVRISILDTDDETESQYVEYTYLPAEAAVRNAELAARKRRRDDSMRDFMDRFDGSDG

[5] = molecular target: T5, GST-Aq-NF-kB (Amphimedon queenslandica, UniProt A9Y5G7 2-389)
T5 sequence: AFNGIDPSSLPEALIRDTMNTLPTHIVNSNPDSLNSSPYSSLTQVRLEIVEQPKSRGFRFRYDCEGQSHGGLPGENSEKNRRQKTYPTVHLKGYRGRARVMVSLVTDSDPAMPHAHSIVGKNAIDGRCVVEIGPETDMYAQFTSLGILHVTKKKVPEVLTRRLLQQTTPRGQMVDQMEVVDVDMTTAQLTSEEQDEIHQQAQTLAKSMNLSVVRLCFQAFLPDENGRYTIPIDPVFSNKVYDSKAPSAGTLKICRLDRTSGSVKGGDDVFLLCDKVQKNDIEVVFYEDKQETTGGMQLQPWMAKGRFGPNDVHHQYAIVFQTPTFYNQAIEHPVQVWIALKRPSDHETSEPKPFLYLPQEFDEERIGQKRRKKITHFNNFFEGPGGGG

[6] = molecular target: GST-Hu-p50 (Homo sapiens, UniProt P19838 7-356)
Sequence of GST-Hu-p50 (P19838 7-356): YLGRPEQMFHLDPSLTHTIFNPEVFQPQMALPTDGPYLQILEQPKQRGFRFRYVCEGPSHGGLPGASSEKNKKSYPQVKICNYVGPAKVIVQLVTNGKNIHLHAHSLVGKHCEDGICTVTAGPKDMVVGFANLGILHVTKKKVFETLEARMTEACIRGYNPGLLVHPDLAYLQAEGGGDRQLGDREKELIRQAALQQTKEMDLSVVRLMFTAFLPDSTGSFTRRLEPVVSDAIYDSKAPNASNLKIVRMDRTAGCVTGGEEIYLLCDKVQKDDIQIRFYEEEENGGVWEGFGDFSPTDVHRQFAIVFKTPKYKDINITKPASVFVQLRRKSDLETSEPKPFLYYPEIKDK

[7] = molecular target: T6, GST-Dm-Relish (Drosophila melanogaster, UniProt Q94527 99-473)
T6 sequence: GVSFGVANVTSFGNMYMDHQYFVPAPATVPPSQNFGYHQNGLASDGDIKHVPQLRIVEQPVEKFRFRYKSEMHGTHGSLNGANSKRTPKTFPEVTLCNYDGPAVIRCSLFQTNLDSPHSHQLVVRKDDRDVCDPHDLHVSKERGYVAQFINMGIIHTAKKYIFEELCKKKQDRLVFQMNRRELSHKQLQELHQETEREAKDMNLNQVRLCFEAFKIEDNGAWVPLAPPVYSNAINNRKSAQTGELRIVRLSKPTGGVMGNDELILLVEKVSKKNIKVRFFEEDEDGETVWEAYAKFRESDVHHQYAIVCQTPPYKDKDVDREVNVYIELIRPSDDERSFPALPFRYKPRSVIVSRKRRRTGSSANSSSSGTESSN

| Sequence | binding signal [1] | binding signal [2] | binding signal [3] | binding signal [4] | binding signal [5] | binding signal [6] | binding signal [7] |
| --- | --- | --- | --- | --- | --- | --- | --- |
| CCGATTAACATCATATTTTCCCATGATGTTAATCGGGTCTTGATTCGCTTGACGCTGCTG | 2.18 z-score | 4.42 z-score | 5.61 z-score | 4.34 z-score | 2.52 z-score | 4.15 z-score |  |
| CCGATTAACATCAGGGAAACAAATGATGTTAATCGGGTCTTGATTCGCTTGACGCTGCTG | 1.7 z-score | 3.05 z-score | 3.17 z-score | 4.61 z-score | 3.12 z-score | 1.97 z-score |  |
| CCGATTAACATCACGGGATTTGGTGATGTTAATCGGGTCTTGATTCGCTTGACGCTGCTG | 1.89 z-score | 1.93 z-score | 1.12 z-score | 1.17 z-score | 1.61 z-score | 2.36 z-score | 1.79 z-score |
| CCGATTAACATCAAAGGGAATAGTGATGTTAATCGGGTCTTGATTCGCTTGACGCTGCTG | 2.26 z-score | 2.76 z-score | 2.94 z-score | 1.98 z-score | 2.54 z-score | 1.25 z-score |  |
| CCGATTAACATCAGGGCTGCCCCTGATGTTAATCGGGTCTTGATTCGCTTGACGCTGCTG | 4.09 z-score | 3.62 z-score | 1.89 z-score | 1.21 z-score | 6.85 z-score | 3.48 z-score | 4.09 z-score |
| CCGATTAACATCAAGTACGGGAATGATGTTAATCGGGTCTTGATTCGCTTGACGCTGCTG | 1.11 z-score | 2.04 z-score | 1.41 z-score | 2.85 z-score | 3.24 z-score | 1.22 z-score |  |
| CCGATTAACATCAGGGGAGTTACTGATGTTAATCGGGTCTTGATTCGCTTGACGCTGCTG | 5.46 z-score | 4.25 z-score | 4.83 z-score | 3.43 z-score | 5.17 z-score | 4.45 z-score | 7.83 z-score |
| CCGATTAACATCAGGGGGTAAGATGATGTTAATCGGGTCTTGATTCGCTTGACGCTGCTG | 3.96 z-score | 3.13 z-score | 3.97 z-score | 5.47 z-score | 3.34 z-score | 3.07 z-score | 1.62 z-score |
| CCGATTAACATCAGGGGAGTGGATGATGTTAATCGGGTCTTGATTCGCTTGACGCTGCTG | 3.01 z-score | 2.86 z-score | 3.98 z-score | 1.84 z-score | 2.85 z-score | 2.9 z-score |  |
| CCGATTAACATCAGATGGGAAAATGATGTTAATCGGGTCTTGATTCGCTTGACGCTGCTG | 2.47 z-score | 4.24 z-score | 5.39 z-score | 2.47 z-score | 2.28 z-score | 2.37 z-score |  |
| CCGATTAACATCAAAGCTTTCCCTGATGTTAATCGGGTCTTGATTCGCTTGACGCTGCTG | 2.54 z-score | 4.28 z-score | 4.2 z-score | 3.59 z-score | 4.07 z-score | 3.46 z-score | 1.47 z-score |
| CCGATTAACATCAACGTGGGAAATGATGTTAATCGGGTCTTGATTCGCTTGACGCTGCTG | 1.56 z-score | 2.36 z-score | 1.77 z-score | 2.91 z-score | 1.71 z-score | 1.29 z-score |  |
| CCGATTAACATCAGACATTTCCCTGATGTTAATCGGGTCTTGATTCGCTTGACGCTGCTG | 2.94 z-score | 4.75 z-score | 4.39 z-score | 3.17 z-score | 5.41 z-score | 3.59 z-score |  |
| CCGATTAACATCATCCCTCCCCATGATGTTAATCGGGTCTTGATTCGCTTGACGCTGCTG | 3.84 z-score | 2.72 z-score | 2.58 z-score | 3.09 z-score | 2.55 z-score | 1.83 z-score |  |
| CCGATTAACATCACTATTCCCCCTGATGTTAATCGGGTCTTGATTCGCTTGACGCTGCTG | 5.37 z-score | 6.24 z-score | 7.08 z-score | 7.68 z-score | 4.96 z-score | 5.82 z-score | 3.2 z-score |
| CCGATTAACATCAGGGGCTTTTATGATGTTAATCGGGTCTTGATTCGCTTGACGCTGCTG | 6.92 z-score | 9.51 z-score | 7.11 z-score | 1.53 z-score | 7.6 z-score | 6.51 z-score | 7.16 z-score |
| CCGATTAACATCAATTGGGAAAATGATGTTAATCGGGTCTTGATTCGCTTGACGCTGCTG | 1.52 z-score | 2.96 z-score | 4.08 z-score | 2.47 z-score | 1.4 z-score | 2.04 z-score |  |
| CCGATTAACATCAGGGGAATTTATGATGTTAATCGGGTCTTGATTCGCTTGACGCTGCTG | 9.91 z-score | 11.9 z-score | 12.9 z-score | 8.16 z-score | 8.72 z-score | 7.75 z-score | 9.13 z-score |
| CCGATTAACATCATCCTGGGAAATGATGTTAATCGGGTCTTGATTCGCTTGACGCTGCTG | 1.13 z-score | 2.18 z-score | 1.37 z-score | 2.72 z-score | 1.03 z-score | 1.74 z-score |  |
| CCGATTAACATCAGGGGATGAACTGATGTTAATCGGGTCTTGATTCGCTTGACGCTGCTG | 2.44 z-score | 3.65 z-score | 4.24 z-score | 3.23 z-score | 3.73 z-score | 2.94 z-score | 7.62 z-score |
| CCGATTAACATCAATCTTTTCCCTGATGTTAATCGGGTCTTGATTCGCTTGACGCTGCTG | 2.35 z-score | 4.39 z-score | 5.52 z-score | 3.98 z-score | 3.34 z-score | 2.99 z-score |  |
| CCGATTAACATCACGAAATCCCCTGATGTTAATCGGGTCTTGATTCGCTTGACGCTGCTG | 8.93 z-score | 9.59 z-score | 11.6 z-score | 4 z-score | 6.39 z-score | 7.74 z-score | 8.34 z-score |
| CCGATTAACATCAAAAATACCCCTGATGTTAATCGGGTCTTGATTCGCTTGACGCTGCTG | 7.44 z-score | 8.45 z-score | 7.96 z-score | 6.5 z-score | 7.5 z-score | 6.44 z-score | 7.71 z-score |
